Source: PubChem BioAssay
Sampled rows, rich in hits. Any-hit rate of the full collection: about 6.2%.
KB-V1 MDR tox – KB-V1 MDR subline cytotoxicity. 3.4% of 400,000 active. Potency, µM (highest dose often 46.1 µM), most hits filed as cytotoxic. KB-V1 MDR cells viability, CellTiter-Glo, 72 h. AID 1347076; note: % is set by controls: 0 for no effect and ±100 for the full control effect; nearly all actives have a fitted effect of over 60% in size
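Following 72 h at 37 degrees C with compound, KB-V1 cell viability was read by CellTiter-Glo luminescence, medium being phenol-red-free DMEM plus 10% FBS; concentration-response parameters came from normalized, curve-fitted qHTS data.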
HT1080-NT tox – kills 2HG-producing HT-1080-NT fibrosarcoma cells; HT-1080-NT fibrosarcoma viability, CellTiter-Glo ATP luminescence, 48 h; Potency, µM (doses to about 46.1 µM), inactives show top-dose activity, negative = less viability, actives largely listed as cytotoxic; 1.6% of 360,000 active; AID 686970;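 note: NT is the 2HG producing partner of a matched IDH1 knockdown line; 0% = DMSO-treated cells and -100% = media-only wells without cells; nearly all actives have a fitted effect of over 55% in size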
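750 cells/well, RPMI + 5% FBS; 2 h settle, compound pin-transfer, 48 h at 37 degrees C. CellTiter-Glo 10 min RT, luminescence. Normalized to DMSO and media-only wells.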
KB-3-1 cytotox – kills parental KB-3-1 adenocarcinoma cells; Potency, µM (series often up to 46.1 µM), hits mostly cytotoxic; 1.4% of 400,000 active; AID 1347075; KB-3-1 viability, CellTiter-Glo ATP luminescence, 72 h; note: % is set by controls: 0 for no effect and ±100 for the full control effect; nearly all actives have a fitted effect of over 60% in size
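Parental KB-3-1 viability, qHTS format: 72 h compound exposure, 37 °C; CellTiter-Glo; media-only wells and DMSO plates as controls; concentration-effect fits on corrected data.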
S2 tox – viability counter-screen for ATXN expression inhibitors | AID 651635 | Potency, µM (highest dose often 56.7 µM), usual class: cytotoxic | 0.49% of 400,000 active | S2 cells (HEK-293 line with an ATXN2-luciferase reporter) viability, CellTiter-Fluor protease fluorescence, 24 h; note: nearly all actives have a fitted effect of over 40% in size
ATXN2 expr inh – inhibitors of ATXN2 expression. Potency, µM (highest dose often 57 µM), for the others: top-dose activity change, negative = inhibition, hits mostly inhibitors. 0.72% of 360,000 active. HEK-293 ATXN2-luciferase reporter, luminescence, 24 h. AID 1745845; note: % is set by controls: 0 for no effect and ±100 for the full control effect; nearly all actives have a fitted effect of over 55% in size
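ATXN2-luciferase reporter cells (luciferase flanked by upstream and downstream ATXN2 gene portions) were treated 24 h at 37 °C with compounds at up to 57 uM. SteadyGlo luminescence gave expression; GF-AFC fluorescence gave viability.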
HT1080 IDH1KD tx – toxicity to HT-1080 IDH1 knockdown cells (counter line). HT-1080 IDH1 knockdown viability, ATP luminescence, 48 h. Potency, µM (doses to about 46.1 µM), without a hit: at the top dose activity, negative = toxicity, usual class: cytotoxic. 2% of 360,000 active. AID 686971;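 note: 0% = DMSO wells and -100% = cell-free medium wells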
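Cytotoxicity counter-line: IDH1KD HT-1080, 48 h, CellTiter-Glo. Curves classed by r2, magnitude and activity.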
* hit, by the source's call; i = inactive; ? = inconclusive; nt = no result shown. Calls come from the whole dose curve; as a rule, active = well fitted curve in the direction sought with a large enough effect; inconclusive = small, poorly fitted or top-dose-only effect, or another doubt; inactive = no such curve, though single readings can be large; an effect the other way counts as inactive or inconclusive. Potency is the fitted concentration of half-maximal effect.

SMILES | KB-V1 MDR tox | HT1080-NT tox | KB-3-1 cytotox | S2 tox | ATXN2 expr inh | HT1080 IDH1KD tx
COc1ccc2c(c1)CCC1(C)CC(=O)C(Br)=C21 (centres undefined) | 6.51µM* | -13.3% | ? | ? | nt | -9.7%
O=C(c1ccc(Cl)cc1)C1C2C(=O)N(c3ccccc3)C(=O)C2C2CCCN21 (centres undefined) | i | 8.7% | i | i | -1.7% | 13.5%
O=C(Cc1cccc(NC(=O)C2CCCN(C(=O)C3CC3)C2)c1)Nc1ccc(C(=O)N2CCOCC2)cc1 (centres undefined) | i | 2.4% | i | i | 13.3% | 5.3%
O=C1OC(c2ccccc2)(c2ccc(O)cc2)c2ccccc21 (centres undefined) | i | 20.6µM* | i | i | 2.2% | ?
CC(=O)Nc1ccc(NC(=O)Cc2ccc(-c3ccccc3)cc2)cc1 | i | 8.9% | i | i | nt | 0.2%
Cc1ccccc1Oc1nc2c(C)cccn2c(=O)c1/C=C(\C#N)C(=O)NC1CCS(=O)(=O)C1 (centres undefined) | i | ? | i | ? | -31.3% | 13µM*
Cc1ccc(NC(=O)N2CC3CCCN3c3ccccc32)c(C)c1 (centres undefined) | i | nt | i | nt | nt | nt
Cc1ccc2nc(N(CCCN(C)C)C(=O)c3ccc(S(=O)(=O)N4CCCCCC4)cc3)sc2c1 | i | ? | ? | i | ? | 18.4µM*
COc1ccc(-c2cc3nc(C)cc(N)n3n2)cc1 | ? | ? | ? | ? | -27.6% | 16.4µM*
C=CC(=O)Nc1ccc(Nc2nc(NC3CCC(N(C)C)CC3)nc3c2ncn3C(C)C)cc1 (centres undefined) | i | ? | 1.03µM* | 1.78µM* | ? | 2.31µM*
CC(C)c1ccc(N=c2c([N+](=O)[O-])nn(-c3ccc4c(c3)OCCO4)n2O)cc1 | i | -16.0% | i | ? | -30.7% | -1.7%
COc1ccc(CNc2ncnc3nc[nH]c23)cc1 | i | 1.2% | i | nt | nt | -4.7%
CCOc1ccc(-c2nc(N)ncc2Oc2ccccc2Br)c(O)c1 | i | ? | i | i | -6.6% | 23.1µM*
COc1ccccc1CNC(=O)COC(=O)c1ccc2c(=O)n3c(nc2c1)CCCCC3 | i | -2.0% | i | i | 5.3% | -1.9%
CCOC(=O)c1sc(N2C(=O)c3oc4ccc(C)cc4c(=O)c3C2c2ccccc2F)nc1C (centres undefined) | ? | nt | i | i | -7.8% | nt
CCOc1cc(C#N)c(NC(=O)c2ccc(OC)c(S(=O)(=O)N3CCN(c4ccccc4)CC3)c2)cc1OCC | i | nt | i | i | 3.4% | nt
CCOC(=O)c1scc(-c2ccccc2)c1S(=O)(=O)Nc1ccc(N(C)C)cc1 | i | nt | i | ? | 3.9% | nt
COc1ccc(OC)c(C2=NNC(=NCc3ccc4c(c3)OCO4)SC2)c1 | i | -3.8% | i | i | 13.0% | -25.7%
CCOC(CNC(=O)c1ccc2c(c1)nc(C)n2-c1cccc(F)c1)OCC | 20.6µM* | 7.1% | i | i | 19.5% | -4.2%
Cc1ccc2nc(Cl)c3cc(C(=O)N(CCN(C)C)Cc4ccco4)sc3c2c1 | ? | ? | ? | ? | ? | 23.1µM*
CCCN1CCN(c2ncnc3sc(C(=O)Nc4c(C)cc(C)cc4C)c(C)c23)CC1 | ? | nt | 20.6µM* | i | 4.6% | nt
COc1ccc(P(=O)(COc2ccc([N+](=O)[O-])cc2)c2ccc(OC)cc2)cc1 | 4.11µM* | -2.6% | i | i | 7.3% | -3.0%
O=C(N/N=C\c1ccc(Cl)s1)C1COc2ccccc2O1 (centres undefined) | ? | ? | ? | i | -32.6% | ?
CC(=O)NC1=C(C#N)CCC1 | i | nt | ? | nt | nt | nt
Cc1ccc(O)c(CP(=O)(c2ccccc2)c2ccccc2)c1 | ? | 3.1% | i | i | -5.5% | 4.0%
SMILES | KB-V1 MDR tox | HT1080-NT tox | KB-3-1 cytotox | S2 tox | ATXN2 expr inh | HT1080 IDH1KD tx
Cc1ccc(NS(=O)(=O)c2cc3c(cc2N(C)C)CCC(=O)N3)cc1C | i | nt | i | nt | nt | nt
O=C(CCl)Nc1cc(S(=O)(=O)N2CCCCCC2)ccc1Cl | 11.6µM* | 23.1µM* | 13µM* | 17.8µM* | ? | ?
Fc1ccc2[nH]c3c(NCc4ccco4)ncnc3c2c1 | i | nt | ? | nt | nt | nt
O=C(NCC1(N2CCOCC2)CCCC1)c1cnn(-c2nccc(-c3cccs3)n2)c1C1CC1 | nt | nt | nt | i | nt | nt
COc1cc(/C=C2/CCc3ccccc3C2=O)cc(OC)c1OC | 11.6µM* | -16.7% | ? | i | -22.0% | -22.8%
CCN(CC)CCCC(C)n1c(C)cc(C(=O)NS(=O)(=O)c2ccc(C)cc2)c1C (centres undefined) | i | 5.1% | i | ? | nt | 4.1%
O=C(/C=C/c1ccccc1[N+](=O)[O-])c1ccc(F)cc1 | 23.1µM* | ? | ? | i | 19.7% | -25.3%
CCC1CCCCN1C(=O)CSc1nc(-c2ccc(OC)cc2)cc(C(F)(F)F)n1 (centres undefined) | i | nt | i | ? | ? | nt
CC(=O)Oc1ccc(C(=C2CCCCC2)c2ccc(OC(C)=O)cc2)cc1 | nt | nt | nt | i | 6.0% | nt
O=c1[nH]c(=O)n(C2CC(O)C(CO)O2)cc1I (centres undefined) | i | 3.3% | i | i | -1.0% | -1.8%
Cc1nc(Cc2nnc(SC(C)C(=O)N3c4ccccc4NC(=O)C3(C)C)o2)cs1 (centres undefined) | i | 11.9% | i | i | nt | 6.3%
COC(=O)c1cnn(-c2nc(OC)cc(OC)n2)c1C | 16.4µM* | -2.6% | i | i | 0.6% | 1.7%
CCOCCCNC(=S)N1CCN(c2nc(-c3ccc(F)cc3)cs2)CC1 | ? | 20.6µM* | ? | i | ? | ?
COC(=O)c1cc(Cl)ccc1NCC(N)c1ccccc1 (centres undefined) | i | 20.6µM* | i | ? | ? | 18.4µM*
CCOC(=O)c1cc(OC)c2cccc(CN3CCCC(C)(C(=O)NCCOC)C3)c2c1 (centres undefined) | i | -8.1% | i | 20µM* | ? | ?
CCN(CC)CCNC(=O)c1ccc(NC(=O)Cc2ccc(OC)c(S(=O)(=O)N3CCOCC3)c2)cc1 | i | -0.4% | i | i | 9.8% | 5.4%
COc1ccc(C(=O)COC(=O)C(CCSC)NS(=O)(=O)c2ccc(Cl)cc2)cc1 (centres undefined) | 23.1µM* | -1.1% | i | i | -6.5% | 2.2%
CC1CCCN(S(=O)(=O)c2ccc(C(=O)Nc3nnc(-c4ccccc4Cl)o3)cc2)C1 (centres undefined) | ? | -7.9% | 7.31µM* | i | ? | ?
O=C(Nc1ccc(Cl)c(Cl)c1)C1C2C=CC3(O2)C1C(=O)N(CCN1CCCCC1)C3C(=O)NC1CCCCC1 (centres undefined) | i | 20.6µM* | i | ? | -18.4% | ?
Cc1ccc(S(=O)(=O)N2CCN(C(=O)c3c(C)nn(-c4ccccc4)c3Cl)CC2)cc1 | 10.3µM* | -1.4% | i | i | -2.2% | 20.0%
COc1ccc(S(=O)(=O)N2C3CCC2CC(NC(=O)NC2CCCCC2)C3)cc1 (centres undefined) | 16.4µM* | 7.0% | i | i | 0.2% | -7.2%
COc1ccccc1CN1CCOc2ccc(C(C)(O)COc3ccccc3)cc2C1 (centres undefined) | nt | nt | nt | i | nt | nt
